# Data reported in PubChem BioAssay (NCI).
# Compounds without any hit were thinned out: in the full panel of roughly 83,000, 20% have a hit.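 How to read the values: 0–100, growth inhibition (40 = 60% inhibited); 0, no net growth; -100 to 0, cell death (-40 = 40% of starting cells died; -100 = all dead).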 A number with no mark means an inactive call. Activity calls are given as the source filed them. Rule for the calls: active = growth percent below 10; inactive = the rest.
# Test system: HCC-2998 colon
# Assay: NCI-60 one-dose screen, 48 h (100 = growth as untreated, 0 = no growth, -100 = all killed)
# Conditions: 10 µM unless noted
row,Compound,growth
1,CC1Cc2cc(F)ccc2-n2cccc21 (stereo not given),106%
2,Cc1c(O)c(N=Nc2ccc(C(=O)O)c(O)c2)c2ccccc2c1O,118%
3,CC(C)(C)c1ccc([I+]c2ccc(C(C)(C)C)cc2)cc1,13.4%
4,C=CN(C)S(C)(=O)=O,53%
5,COc1cc(OC)c(NC(=O)n2ncc3cc(Nc4ncnc5ccccc45)ccc32)cc1Cl,89.7%
6,Cc1ccc([C@@H]2C[C@H](O)Cc3ccccc3N2)s1,101%
7,CCCCCCCCCCC1OC(C)CC(C)O1 (stereo not given),101%
8,CCc1c(C)c2ccc(OCC(=O)N=Nc3c(O)[nH]c4ccccc34)c(C)c2oc1=O,-2.02% (active)
9,COc1ccccc1Cn1cc2c(c1)-c1oncc1CC2,-43.1% (active)
10,CC[C@H](Nc1ncnc2nc[nH]c12)c1nc2cccc(NCc3ccc(C(=O)NO)nc3)c2c(=O)n1-c1ccccc1,67.6%
11,COc1ccc(CNCCCN2C(=O)c3ccc4c5c(ccc(c35)C2=O)C(=O)N(CCCNCc2ccc(OC)c(OC)c2OC)C4=O)c(OC)c1OC,-92.8% (active)
12,O=C(/C=C1\C(=O)N(Cc2ccccc2)c2ccccc21)c1ccc(OCCN2CCCCC2)cc1,93.8%
13,Cc1nnc(/N=C2\NC(=O)/C(=C/C=C/c3ccccc3)S2)s1,67%
14,O=c1oc2ccc3ccccc3c2cc1-c1ccnc2[nH]c(=S)[nH]c(=O)c12,101%
15,Cn1cnc2nc[nH]c2c1=S,102%
16,COc1ccc(Cn2cc3c(c2-c2ccc(O)cc2)CCc2cnoc2-3)cc1,-21.1% (active)
17,CC(Br)c1nc2ccccc2cc1C(N)=O (stereo not given),102%
18,c1cc(C2CCCCC2)ccc1OCCCCCCN1CCNCC1,12.9%
19,CC(O)CN(CC(C)O)N(CC(C)O)CC(C)O (stereo not given),107%
20,COc1ccc2nc3cc(Cl)ccc3c(NCCCNC(C)=O)c2c1,50.3%
21,O=C1N/C(=N\c2nnc(-c3ccc(O)cc3)s2)S/C1=C\c1ccccc1O,106%
22,CCCCCc1ccnc(CC(=O)c2ccc(OC)cc2)c1,101%
23,NC(=O)CC(NC(=O)COc1ccc(Cl)cc1Cl)C(=O)O (stereo not given),109%
24,COc1cc2ncnc(Nc3ccc4c(cnn4C(=O)Nc4ccccc4)c3)c2cc1OC,87.4%
25,CCC(C)(CC)c1ccc(O)c(C)c1,116%
26,CC(O)C(N)=O (stereo not given),100%
27,COc1cc(NC(C)CCCN)c2nc(C)ccc2c1OC (stereo not given),87.2%
28,Cc1cc2c(-c3nc4ccccc4n3C)c(O)c(O)cc2c(O)c1-c1c(C)cc2c(-c3nc4ccccc4n3C)c(O)c(O)cc2c1O,66.5%
29,CCCC(=O)NNc1[nH]c(-c2cc(OC)c(OC)c(OC)c2)cc1C(=O)OCC,95.3%
30,CSCc1ncc(-c2ccc(C(F)(F)F)cc2)c(NC2CCCCCC2)n1,89.9% [25 µM]
